# A selection: hits, their analogues and other compounds. The true share with any hit is near 1.4%.
# HTT ATP protect – qHTS Multiplex Assay to Identify Dual Action Probes in a Cell Model of Huntington: Cytoprotection (ATP). PC12 HTT-Q103 induced, cytoprotection, ATP luminescence, 40 h. Potency, µM (series often up to 56.4 µM), for the others: cytoprotection (ATP increase), usual class: activators. 0.14% of 230,000 active; note: % of control where 0% means no effect; nearly all actives have a fitted effect of over 45% in size
#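 PC12 cells with ecdysone-inducible HTT exon 1 Q103-GFP, induced with 100 nM tebufenozide and co-treated with library compounds in a dose series (1536-well, 1500 cells/well). Cytoprotection read as ATP content by ATPlite luminescence.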
# HttQ103 aggreg – qHTS Multiplex Assay to Identify Dual Action Probes in a Cell Model of Huntington: Aggregate Formation (GFP); PC12 HttQ103-GFP aggregates, Acumen cytometry, 40 h; Potency, µM (highest dose often 46.1 µM), for inactives: top-dose activity change, negative = inhibition, most hits filed as inhibitors; 1.1% of 220,000 active; AID 1688, 2009; note: % is set by controls: 0 for no effect and ±100 for the full control effect; nearly all actives have a fitted effect of over 60% in size
#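 PC12/HTTQ103-GFP, ecdysone-inducible; teb 100 nM; cpd qHTS titration; GFP aggregates read on laser cytometer, Ex 488/Em 500-530 nm.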
# ERK EGF inh – qHTS Assay for Inhibitors of the ERK Signaling Pathway using a Homogeneous Screening Assay; Stimulation with EGF; Potency, µM (highest dose often 11.5 µM), for inactives: top-dose activity change, negative = inhibition, actives largely listed as inhibitors; 0.41% of 130,000 active; AID 1454, 2008; HEK293-V1b, EGF-stimulated phospho-ERK AlphaScreen;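 note: plate controls were stimulated vehicle wells for no effect and unstimulated vehicle basal for full effect; nearly all actives have a fitted effect of over 55% in size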
#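 Concentration-response of compounds against EGF-driven ERK phosphorylation in V1b-expressing HEK293 cells; 30 min preincubation, 5 min EGF, AlphaScreen detection; Normalized to DMSO basal and 25 nM EGF.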
# Starred values were filed as active, the others as inactive; ? = inconclusive; . = not tested or not shown; ! = repeats disagree; [ ] = dose if it differs, or a comment. Calls come from the whole dose curve; as a rule, active = well fitted curve in the direction sought with a large enough effect; inconclusive = small, poorly fitted or top-dose-only effect, or another doubt; inactive = no such curve, though single readings can be large; an effect the other way counts as inactive or inconclusive. Potency is the fitted concentration of half-maximal effect.
SMILES,HTT ATP protect,HttQ103 aggreg,ERK EGF inh
Cc1nc(Nc2ccc(Cl)cc2Cl)sc1C(=O)Nc1ccccc1,14.9%[10 µM],?,?
O=c1cc[nH]c(=S)[nH]1,-3.2%,4.0%,4.6%
COc1ccc(OCC(=O)NNc2c3ccccc3nc3ccccc23)cc1,21.6%[10 µM],11.2µM*,.
Cc1cc(/C=C2\SC(=S)N(C)C2=O)c(C)n1-c1cccc(O)c1,18.6%[10 µM],3.8%[9.22 µM],28.2µM*
O=C1N/C(=N\N=C\c2cccs2)SC1Cc1cccc(Cl)c1Cl (configuration not stated),?,11.2µM*,3.3%
O=C(Nc1nnc(-c2ccc(F)cc2)o1)c1cccc([N+](=O)[O-])c1,-83.4%,5.62µM*,-3.8%
Cc1cc(Cl)ccc1NC(=S)NCCCO,21.5%[0.074 µM],8.3%,-1.5%
CC(C)CCNc1nc2c(c(=O)n(Cc3cccc(F)c3)c(=O)n2C)n1C,-25.1%,25.1µM*,.
O=C(CCl)NCc1c(Cl)cccc1-n1cccc1,-61.2%,12.6µM*,.
CC(C)=CCC/C(C)=C/C=C/C(C)=C/C=C/C(C)=C/C=C/C=C(C)/C=C/C=C(C)/C=C/C=C(\C)CCC=C(C)C,?,19.0%,.
Cc1sc(NC(=O)c2ccco2)nc1-c1ccc2c(c1)CC(C)N2C(=O)C1CC1 (configuration not stated),-105.2%,15.8µM*,.
COc1cccc2c1C(=O)c1c(O)c3c(c(O)c1C2=O)C[C@@](O)(C(=O)CO)C[C@@H]3OC1CC(N)C(O)C(C)O1 (some centres not stated),-57.5%,2.51µM*,.
CN1CCc2c(cc(O)c(O)c2Cl)[C@H](c2cccc(Cl)c2)C1,-1.2%[1.9 µM],.,.
CCC(=O)Nc1cccc(-c2cnc3ccccc3n2)c1,-12.9%[10 µM],1.9%,.
Fc1ccccc1,-17.2%,.,.
Cc1cc2nnc(SCC(=O)OC(C)C)n2c2ccccc12,-95.4%[10 µM],3.98µM*,.
NC(=O)c1sc2nc(-c3ccccc3)c3c(c2c1N)CCCC3,-31.5%,6.31µM*,-5.1%
COc1ccc(-c2cn(-c3ccc(Br)cc3)c3[n+]2CCS3)cc1,8.7%[10 µM],-26.3%,4.8%
CCOc1ccc(NCC(=O)c2ccc(C)cc2)cc1,-221.3%,11.2µM*,1.5%
Cc1ccc(Nc2cc(-n3cccn3)ncn2)c(C)c1,-4.5%,2.4%[9.22 µM],.
CC(=O)Nc1ccc(NC2=C(Cl)C(=O)c3ccccc3C2=O)cc1,-170.2%,?,22.0%
COC(=O)[C@@H](N)CSC/C=C(\C)CC/C=C(\C)CCC=C(C)C,-32.1%,.,-0.4%
N#CCCn1cnc2c1NC=NC2Cl (configuration not stated),13.1%,.,-3.4%
O=C(Nc1ccccc1C(=O)O)c1cccc(NC(=O)c2ccc(Br)o2)c1,1.2%[10 µM],-12.6%,.
CC1(C)C2CC[C@]1(C)[C@@H](O)C2,-1.6%,-11.5%,.
SMILES,HTT ATP protect,HttQ103 aggreg,ERK EGF inh
COC(=O)c1ccccc1Sc1c(/C=N/OC(=O)c2ccccc2)c(C(F)(F)F)nn1C,13.2%,?,.
COCC(=O)Nc1cc(Cl)ccc1C,14.2%,12.5%,-4.1%
CCn1c(/C=C/N(C)c2ccccc2)[n+](CC)c2ccc(Cl)cc21,-59.3%[10 µM],4.47µM*,.
O=C(N/N=C/c1cn(-c2ccccc2)nc1-c1cc2ccccc2o1)c1ccncc1,10.9%[10 µM],10µM*,1.0%
COCCN1C(=O)C(O)=C(C(=O)c2ccco2)C1c1cccc(Oc2ccccc2)c1 (configuration not stated),-5.9%[10 µM],2.7%,.
O=C(Nc1ccc2cn[nH]c2c1)c1c(Cl)cccc1Cl,8.5%[10 µM],-15.4%,-8.8%
CCOC(=O)N1CCN(C(=O)c2nn(-c3cc(OC)cc(OC)c3)c(=O)c3ccccc23)CC1,17.8%[10 µM],9.8%,.
Cc1ccc(-n2c(Cl)c(Cl)nc(Cl)c2=O)cc1,.,4.47µM*,?
Cc1cc(C(=O)NCCCC(=O)O)c(C)o1,2.8%,3.4%,.
COc1ccccc1CN1CC2(CCN(C(=O)c3cnccn3)CC2)C1,-11.8%,.,8.3%
O=C(CNC(c1ccccc1)c1ccccc1)Nc1c(F)cccc1F,1.26µM*,-9.6%,6.1%
COc1ccc(C(=O)N2CCC3(CC2)CN(Cc2ccc(C#N)cc2)C3)cc1,?,.,-9.0%
O=C(NCCc1ccc(Cl)cc1)Nc1cccc(Cl)c1,-83.1%,8.91µM*,.
COc1cc2nc(N(C)CCCNC(=O)[C@@H]3CCCO3)nc(N)c2cc1OC,3.3%[40.3 µM],11.5%[20.6 µM],7.4%[25.7 µM]
FC(F)(F)c1cc(CO[C@H]2CCCN[C@H]2c2ccccc2)cc(C(F)(F)F)c1,-81.6%,.,7.0%
CCc1ccc(CCC(=O)O)nc1,8.4%[10 µM],.,.
CC(C)=CC[C@@H](O)C1=CC(=O)c2c(O)ccc(O)c2C1=O,-89.3%,.,.
COc1cc2c(cc1OC)CN(c1nc(CN3CCCCC3)nc3sc4c(c13)CCCC4)CC2,.,28.2µM*,1.2%
Nc1ccc(N=Nc2ccccc2)c2ccccc12,-8.8%[10 µM],-11.0%[9.22 µM],17.8µM*
CCC(=O)c1ccc2c(c1)N(CCCN1CCN(CCO)CC1)c1ccccc1S2,-95.9%,-41.4%,.
COc1ccccc1-c1cncnc1NCc1cnc(C)cn1,8.1%,.,.
O=C(Nc1nnc(-c2ccc3c(c2)CCCC3)o1)c1ccccc1,-5.7%[10 µM],?,.
Brc1ccc2[nH]c3c(c2c1)CCC3,25.0%[10 µM],24.3%[9.22 µM],-1.3%[57.5 µM]
COc1cc(/C=N/NC(=O)c2ccncc2)ccc1OCCN1CCCCC1,.,-7.6%,2.0%
CC1(O)C(=O)C=C2C=C(CCCCOCc3ccccc3)OC=C2C1=O (configuration not stated),-7.2%[10 µM],.,.
SMILES,HTT ATP protect,HttQ103 aggreg,ERK EGF inh
Clc1ccccc1-c1nc(N2CCNCC2)c2ccccc2n1,3.9%,.,45.7%
O=C(NNc1c2ccccc2nc2ccccc12)c1ccc(O)cc1O,-87.0%,10µM*,.
COc1ccccc1NC(=S)NCCN1CCOCC1,.,-9.2%,-1.3%
C/C(=N/O)c1ccc2cc(Br)c3ccccc3c2c1,-4.4%[10 µM],.,.
N#CC1=C(N)SC(N)=C(C#N)C1CCC1CCCCC1,9.5%[10 µM],0.891µM*,.
FC(F)(F)c1ccccc1-c1nccc(NCc2ccccc2)n1,10.1%,.,21.3%
CC(=O)c1ccc(Oc2ncnc3sccc23)cc1,-1.2%,-9.6%,3.4%
NC(Cc1ccccc1)=NCC(=O)O,-4.0%[10 µM],.,.
Brc1ccc(C2C3=C(Nc4ncnn42)c2ccccc2OC3c2ccncc2)cc1 (configuration not stated),-61.4%,10µM*,.
Cc1ccc(C(=O)CNc2ccc(Cl)cc2)cc1,-30.1%,10.4%,5.0%
Cc1ccc(Cl)cc1NC(=O)CC(O)(C(F)(F)F)C(F)(F)F,-20.7%,15.8µM*,.
Cc1ccc(S(=O)(=O)N/N=C/c2cc(Br)ccc2O)cc1,21.6%[10 µM],34.1%[9.22 µM],4.0%[57.5 µM]
COC(=O)[C@@H]1C[C@@]2(O)[C@@H](O)[C@@H](O)[C@@H](O)C[C@H]2N1CC1CC1,-16.7%,.,-3.3%

# Screens deposited in PubChem BioAssay by National Center for Advancing Translational Sciences (NCATS).
